# Compounds with a hit are over-represented: about 2.1% of the library has one in this group of screens.
# TDP43 rescue: rescues yeast growth from TDP-43 toxicity; TDP-43 expressing yeast growth rescue, BacTiter-Glo, 24 h; Potency, µM (titrated, usually from 46.1 µM), most hits filed as activators; 1.8% of 410,000 active; AID 652104; also: nearly all actives have a fitted effect of over 50% in size
#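 Growth rescue of TDP-43-toxic yeast measured as ATP luminescence (BacTiter-Glo). Cells grown to mid-log in raffinose, induced in galactose at OD600=0.02, exposed to compound 24 hr at 30 deg C.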
# FUS yeast rescue: suppressors of FUS proteinopathy in yeast; Potency, µM (series often up to 76.6 µM), most hits filed as activators; S. cerevisiae FUS-expressing, growth rescue, OD600, 24 h; 0.24% of 390,000 active; also: nearly all actives have a fitted effect of over 55% in size
#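 Galactose (2%) drives FUS expression in yeast precultured in raffinose; seeding density OD 0.005. Test compounds incubated 24hr at 30C and 99% humidity before absorbance at 600 nm was measured.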
# aSyn yeast inh: alpha-synuclein toxicity inhibition in yeast | Yeast expressing alpha-synuclein, growth rescue, BacTiter-Glo, 24 h | Potency, µM (doses to about 46.1 µM), hits mostly activators | 0.14% of 370,000 active; also: nearly all actives have a fitted effect of over 65% in size
#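 Screening used galactose-induced yeast with toxic alpha-synuclein levels, exposed to compound for 24 hr at 30 deg C. Cell growth, read with BacTiter-Glo luminescence, gave the measured signal.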
# Abeta rescue: restores growth of yeast expressing A-beta42 peptide; yeast expressing A-beta42, growth rescue, OD600, 48 h; response scale: 0% DMSO, 100% iron-clioquinol control; Potency, µM (highest dose often 46.1 µM), hits mostly activators; 0.063% of 410,000 active; AID 1347071; also: nearly all actives have a fitted effect of over 55% in size
#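 Growth rescue measured by 600 nm absorbance after 48 h yeast culture at 30 C with compound. Values normalized between DMSO and an equimolar ferric chloride plus clioquinol control.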
# A number is an active result; 0 = inactive; ? = inconclusive; - = no result shown; ! = not active in a repeat; [ ] = another dose, or the depositor's remark. Calls follow the shape of the dose curve; as a rule, active = well fitted curve in the direction sought with a large enough effect; inconclusive = small, poorly fitted or top-dose-only effect, or another doubt; inactive = no such curve, though single readings can be large; an effect the other way counts as inactive or inconclusive.
SMILES,TDP43 rescue,FUS yeast rescue,aSyn yeast inh,Abeta rescue
Cc1cc(C)c2nc(NC(=O)c3ccc(S(=O)(=O)N4CCCC4)cc3)sc2c1,0,0,0,0
COC(=O)[C@]12C[C@H](CC(=O)NCc3ccccc3)C(=O)N(Cc3ccco3)C1=C[C@H](COCc1ccccc1)O[C@@H]2C,-,0,-,-
OCCCc1cn(-c2ccccc2)c2ccccc12,13µM,0,0,0
COc1ccccc1N1CCN(C(=O)c2ccc3c(Cl)c4c(nc3c2)CCCC4)CC1,20µM,?,0,0
CN(C)C(=O)CC12CC3CC(C1)CC(CC(=O)N(C)C)(C3)C2,0,0,0,0
OC(c1ccc(F)cc1)c1nc(/C=C/c2ccccc2)cs1 (configuration not stated),?,0,0,0
CCC(Oc1ccccc1F)C(=O)N1CCC(c2nc3ccccc3s2)CC1 (configuration not stated),25.1µM,0,-,0
Cc1c(C(=O)N(C)c2ccccc2)sc2nc(-c3ccc(F)cc3)cn12,35µM,0,-,0
Cc1ccc(S(=O)(=O)N2[C@@H](c3ccccc3F)C(C(=O)O)=CC[C@H]2c2ccc3c(c2)OCO3)cc1,0,0,0,0
CC(C)(C)c1ccc(-c2nnc(SCC(=O)c3ccc4ccccc4c3)n2-c2ccc(Cl)cc2)cc1,-,0,-,-
O=C(Nc1cccc2cccnc12)c1ccc(Br)cc1,-,-,0,-
CCCOc1ccc(F)cc1-c1cc(C(=O)NCc2ccco2)[nH]n1,14µM,0,?,0
Cc1ccc(NC(=O)c2cc(C)n(-c3cccc(C)c3)c2C)cc1,?,0,0,0
CCc1ccc(NC(=O)Cn2c(=O)c3cccn3c3ccccc32)cc1,0,0,0,0
COc1cc(/C=C2/C=Cc3ccccc32)ccc1N(C)C,-,-,0,-
Cc1c(Cl)cccc1Nc1nc(N)nc(CSc2nc3ccccc3s2)n1,16µM,?,0,0
CC(C)(C)NC(=O)[C@H](c1cccnc1)N(C(=O)c1ccco1)c1ccc(C(C)(C)C)cc1,-,0,-,-
C=C1CCC2C(C)(C)[C@@H](O)CC[C@@]2(C)[C@@H]1COc1ccc2ccc(=O)oc2c1 (some centres not stated),0,0,18µM,0
C[C@H]1[C@@H](NC(=O)c2ccc(C(C)(C)C)cc2)CC[C@@]23CCCN2C(=O)CCC[C@@H]13,-,0,-,-
CCCCC(=O)Nc1ncc([N+](=O)[O-])s1,15.8µM,0,0,0
Cc1ccccc1NC(=O)c1nc(SCc2ccccc2F)ncc1Cl,-,-,0,-
O=C(N/N=C\C=C\c1ccco1)C1COc2ccccc2O1 (configuration not stated),14µM,0,0,0
CCN1C(=O)[C@H]2[C@@H](c3ccc(-c4ccc(Cl)c(Cl)c4)c(OC)c3)N3CCCC[C@@]3(C(=O)OC)[C@H]2C1=O,0,25µM,?,0
COc1ccccc1C(=O)N1CCCC(c2nc(-c3cccs3)no2)C1 (configuration not stated),-,0,-,-
O=C(COC(=O)/C=C/c1ccc(C(F)(F)F)cc1)NC1CCCC1,10µM,0,0,0
SMILES,TDP43 rescue,FUS yeast rescue,aSyn yeast inh,Abeta rescue
CC(=O)c1ccc(NC(=O)c2nc(-c3ccccc3)n(-c3ccc(Cl)cc3)n2)cc1,7.94µM,0,-,0
CCOc1ccccc1NC(=O)C(OC(=O)c1cnc(C)cn1)c1ccccc1 (configuration not stated),18µM,0,0,?
Cc1ccc(CNC(=O)CCSCc2cnn(-c3ccccc3)c2-n2cccc2)cc1,20µM,0,-,0
CCOc1ccc(C2=NNC(c3cccs3)=Nc3ccc(OC)cc32)cc1,0,18µM,0,0
Cc1cccc(NC(=O)CN2C(=O)CCn3nc(-c4cccn4C)cc32)c1C,?,0,-,0
O=C(NC1CCCCN(Cc2ccc(OC(F)(F)F)cc2)C1=O)c1cccc(F)c1 (configuration not stated),-,0,-,-
CCOc1ccccc1N(C)C(=O)Cn1cnc2onc(-c3ccc(F)cc3)c2c1=O,0,0,0,0
CCOc1ccc(N2C(=O)CC(N(C)Cc3ccccc3)C2=O)cc1 (configuration not stated),18µM,0,0,0
Cc1cc(NC(=O)/C=C\C(=O)O)c([N+](=O)[O-])cc1C,22.4µM,0,0,0
CCOC(=O)CC[C@H]1CC[C@]2(CCCN(C(=O)c3ccc4ccccc4n3)C2)O1,-,0,-,-
CCOC(=O)c1cnn(-c2ccc(C(=O)Nc3cc(OC)c(OC)c(OC)c3)cc2)c1N,0[9.22 µM],0,-,0
c1ccc(-c2nc(-c3ccncc3)no2)cc1,0,0,0,0
Cc1ccc(C(=O)NCC(=O)N(C)Cc2ccc(Cl)cc2Cl)s1,8.9µM,0,0,0
Cc1ccc2cc3cc(C(=O)N4CCN(Cc5ccccc5)CC4)sc3nc2c1,0,0,0,0
Cn1cccc1C(=O)N1CCN(S(=O)(=O)c2ccc(F)cc2)CC1,-,0,-,-
O=C([C@@H]1C[C@H]1c1ccccc1)N1CC[C@H]2[C@H](CCCN2Cc2ccccc2)C1,-,0,-,-
COc1ccc(-c2noc(C3CCCN(C(=O)NC4CCC(C)CC4)C3)n2)cc1 (configuration not stated),-,0,-,-
CO/N=C/c1ccc(Sc2ccccc2N)c([N+](=O)[O-])c1,20µM,0,0,?
c1ccc(CNc2nc(NCc3ccco3)nc(N3CCOCC3)n2)cc1,0,0,0,0
CC1Cc2nc(SCC(=O)NCC3CCCO3)n(-c3ccccc3)c(=O)c2S1 (configuration not stated),0,0,22.4µM,0
C/C=C/c1ccc(O)c(OC)c1,0,0,0,0
O=C(COC(=O)/C=C/c1ccc(C(F)(F)F)cc1)NCc1ccco1,17.8µM,0,0,0
COc1cccc(-c2cn3c(n2)sc2cc(C(=O)NCc4ccccc4F)ccc23)c1,?,0,-,0
CCOc1ccc(S(=O)(=O)N2CCOCC2)cc1NC(=O)CCOc1ccc(C(C)(C)C)cc1,?,0,0,0
CCOC(=O)c1cnc2ccc(OCC)cc2c1N1CCN(C)CC1,0,0,0,0
SMILES,TDP43 rescue,FUS yeast rescue,aSyn yeast inh,Abeta rescue
Nc1nn(-c2ccccc2)c(N)c1N=Nc1cccc(F)c1,?,0,0,0
COc1ccc(N2CCN(CCCNC(=O)c3c(C)nn(-c4ccc(F)cc4)c3-n3cccc3)CC2)cc1,0,0,0,0
O=C(c1ccoc1)N1CCN(c2cc(-c3cccnc3)nc3cc(-c4cccc(Cl)c4)nn23)CC1,7.9µM,?,0,0
CCOc1ccc2nc(NC(=O)C3(C)CC3(Br)Br)sc2c1 (configuration not stated),18µM,0,0,?
NC(=O)[C@@H]1CC2(CC(c3cccc(NC(=O)CC(c4ccccc4)c4ccccc4)c3)=NO2)CN1C(=O)c1ccc(Cl)cc1 (some centres not stated),0,28µM,0,0
CCC[C@H]1[C@@H](NC(=O)C2CCOC2)CC[C@@]23CCCN2C(=O)CCC[C@@H]13 (some centres not stated),-,0,-,-
CC1CCCN(S(=O)(=O)c2ccc(C(=O)Nc3nnc(-c4ccco4)o3)cc2)C1 (configuration not stated),0,0,0,0
O=C(CSc1nnc(-c2cccs2)o1)c1cccc([N+](=O)[O-])c1,-,0,-,-
CN(C)c1ccc(C2=Cc3ccccc3C2)cc1,-,-,0,-
